# Bioassay records (PubChem BioAssay)
# Gal4-VP16 FLuc: Gal4-VP16 reporter inhibition counter-screen. 3.5% of 310,000 active. Drosophila S2 Gal4-VP16 UAS-luciferase, luminescence, 20 h. AID 2546. Potency, µM (series often up to 53.6 µM), without a hit: top-dose activity, negative = inhibition, usual class: inhibitors;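 also: Gal4-VP16 expression switched on by copper sulfate through the metallothionein promoter; % is scaled to controls: 0 for no effect and ±100 for the full control effect; nearly all actives have a fitted effect of over 50% in size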
# KB-3-1 tox: kills parental KB-3-1 adenocarcinoma cells. KB-3-1 viability, CellTiter-Glo ATP luminescence, 72 h. Potency, µM (titrated, usually from 46.1 µM), usual class: cytotoxic. 1.4% of 400,000 active. AID 1347075; also: % is scaled to controls: 0 for no effect and ±100 for the full control effect; nearly all actives have a fitted effect of over 60% in size
#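 Luminescent ATP read-out (CellTiter-Glo) measures survival of drug-naive KB-3-1 cells after 72 h compound exposure at 37 °C. Titration series was screened from lowest to highest concentration, with DMSO vehicle plates as background controls.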
# KB-V1 MDR tox: kills drug-selected multidrug resistant KB-V1 cells; KB-V1 MDR cells viability, CellTiter-Glo, 72 h; Potency, µM (doses to about 46.1 µM), hits mostly cytotoxic; 3.4% of 400,000 active; also: % is scaled to controls: 0 for no effect and ±100 for the full control effect; nearly all actives have a fitted effect of over 60% in size
#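 KB-V1 cells (P-gp-expressing MDR subline of KB-3-1) in phenol-red-free DMEM with 10% FBS were exposed to library compounds over a concentration series for 72 h at 37 degrees C. Viability read by CellTiter-Glo luminescence; concentration-effect curves fitted after normalization.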
# MCF10A rerep: DNA re-replication induction in MCF 10a cells. AID 624296. MCF 10A DNA re-replication, Hoechst nuclear intensity, 48 h. 2.9% of 350,000 active. Potency, µM (series often up to 46.1 µM), for inactives: top-dose activity, positive = re-replication, most hits filed as activators; also: % of control where 0% means no effect; nearly all actives have a fitted effect of over 50% in size
# RORg inh: inhibitors of mouse ROR gamma transcriptional activity. Potency, µM (series often up to 53.6 µM), without a hit: top-dose activity change, negative = inhibition, actives largely listed as inhibitors. P51450. Drosophila S2 Gal4-RORgamma UAS-luciferase reporter, 20 h. AID 2551. 5.4% of 310,000 active; also: % is scaled to controls: 0 for no effect and ±100 for the full control effect; nearly all actives have a fitted effect of over 60% in size
# Target sequence (P51450 whole entry, looked up, the tested form may be a part): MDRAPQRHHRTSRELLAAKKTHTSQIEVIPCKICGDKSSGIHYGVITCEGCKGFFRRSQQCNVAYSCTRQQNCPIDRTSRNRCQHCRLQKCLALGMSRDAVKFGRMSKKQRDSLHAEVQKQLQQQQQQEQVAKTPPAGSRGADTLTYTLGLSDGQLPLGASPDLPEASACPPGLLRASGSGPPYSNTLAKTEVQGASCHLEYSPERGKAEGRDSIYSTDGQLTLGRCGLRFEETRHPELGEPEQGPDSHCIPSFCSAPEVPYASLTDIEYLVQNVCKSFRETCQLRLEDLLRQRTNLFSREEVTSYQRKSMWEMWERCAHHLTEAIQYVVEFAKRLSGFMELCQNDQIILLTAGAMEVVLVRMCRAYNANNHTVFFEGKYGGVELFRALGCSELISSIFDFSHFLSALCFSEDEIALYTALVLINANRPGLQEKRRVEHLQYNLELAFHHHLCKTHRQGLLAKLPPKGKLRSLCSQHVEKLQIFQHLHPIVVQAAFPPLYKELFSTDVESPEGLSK
#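 Stably transfected Drosophila Schneider cells are the test system, with ROR gamma fused to Gal4 and luciferase under UAS control; luminescence is read after 20 hr of 700 uM copper sulfate induction at ambient temperature.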
# SW480 rerep: inducers of DNA re-replication in SW480 colon cancer cells; SW480 DNA re-replication, Hoechst DNA content imaging, 48 h; Potency, µM (series often up to 46.1 µM), without a hit: top-dose re-replication activation, most hits filed as activators; 1.8% of 340,000 active; also: % of control where 0% means no effect; nearly all actives have a fitted effect of over 55% in size
#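 Hoechst fluorescence of nuclei (405 nm excitation, 500-530 nm emission) measured by plate-scanning imager after 48 hr compound exposure at 37 C; re-replication scored as increased number of nuclei with elevated intensity.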
# * hit, by the source's call; i = inactive; ? = inconclusive; nt = no result shown; ! = a repeat was not active; [ ] = another dose, or the depositor's remark. An excerpt weighted towards active compounds, which were near 10% of everything screened. Calls follow the shape of the dose curve; as a rule, active = well fitted curve in the direction sought with a large enough effect; inconclusive = small, poorly fitted or top-dose-only effect, or another doubt; inactive = no such curve, though single readings can be large; an effect the other way counts as inactive or inconclusive. Potency is read from the fitted curve at half-maximal effect.
SMILES,Gal4-VP16 FLuc,KB-3-1 tox,KB-V1 MDR tox,MCF10A rerep,RORg inh,SW480 rerep
CCC(C)Sc1nc2c(c(=O)[nH]c(=O)n2C)n1CC(O)COc1ccccc1C (stereo not drawn),-21.7%,?,18.4µM*,?,30.0%,-2.5%
CCOCCCNC(=O)Cn1ncc2c([nH]c3ccccc32)c1=O,nt,i,i,nt,nt,nt
COc1ccc(NC(=S)NC2CCN(Cc3ccccc3)CC2)cc1OC,1.2%,i,i,0.3%,-25.7%,0.4%
Cc1c(NC2(C#N)CCCC2)c(=O)n(-c2ccccc2)n1C,11.5%,i,i,?,12.7%,-2.4%
CCOC(=O)N1CCN(C(=O)CSCC(=O)Nc2nc(-c3ccc(Cl)s3)cs2)CC1,7.3%,i,i,11.5%,32.2%,10.1%
O=S(=O)(Nc1ccc(C(O)(C(F)(F)F)C(F)(F)F)cc1)c1cccc2ccccc12,nt,i,i,nt,nt,nt
COC(=O)c1cc2oc(C)cc2n1CC(=O)Nc1ccc(C)cc1C,nt,i,i,nt,nt,nt
CCn1c(=O)c2sccc2n2c(CCC(=O)N3CCN(c4ccccc4OC)CC3)nnc12,nt,i,i,nt,nt,nt
O=C(N/N=C/C(Cl)=C/c1ccc([N+](=O)[O-])cc1)C(=O)Nc1ccccc1C(=O)O,?,7.31µM*,2.06µM*,4.7%,49.1%,25.2%
O=C(Nc1ccccc1)c1cnc(-c2ccccc2)nc1-c1ccccc1,?,i,10.3µM*,?,-6.5%,13µM*
CCN1CCN(c2cc(-c3ccccc3)nc3cc(-c4cccc(F)c4)nn23)CC1,1.7%,?,?,10.3µM*,8.9%,?
Cc1cc(C)n(-c2nc(NCc3cccnc3)c3c4c(sc3n2)COC(C)(C)C4)n1,6.31µM*,?,?,1.8%,3.98µM*,7.9%
CC(=O)c1nnn(-c2nc(N)nc(N(c3ccccc3)c3ccccc3)n2)c1C,-8.8%,i,10.3µM*,0.0%,?,-9.2%
Cc1nc2sccn2c(=O)c1S(=O)(=O)Nc1cc(C(F)(F)F)ccc1Cl,nt,i,i,nt,nt,nt
O=C(Nc1nc2n(n1)C(c1ccc(F)cc1)CC(c1ccccc1)N2)c1ccco1 (stereo not drawn),7.08µM*,i,i,-2.8%,3.16µM*,-20.8%
CC1CC=CC2C1C(=O)N(Cc1ccccc1)C2c1ccc2ccccc2c1 (stereo not drawn),0.4%,nt,nt,nt,?,nt
CCOCC(=O)Nc1nc2ccc(OC)cc2s1,-19.9%,i,i,-13.4%,-30.8%,-9.3%
CC(C)c1nnc(NC(=O)c2ccc3c(c2)OCO3)s1,?,i,i,-0.1%,6.31µM*,-25.9%
Cc1c(C#N)c(NC(=O)COC(=O)c2cc(Cl)c3c(c2)OCCCO3)n(Cc2ccco2)c1C,nt,i,i,nt,nt,nt
Cc1nonc1OCCNC(=O)C12CC3CC(CC(C3)C1)C2,-0.1%,i,23.1µM*,0.1%,-1.6%,?
O=C(c1ccco1)N1CCC2(CC1)CCN(c1ccncc1)CC2,0.7%,nt,nt,nt,11.3%,nt
O=C(Cn1nc(-c2ccc(Cl)cc2)ccc1=O)N1CCN(c2ccccc2)CC1,-8.3%,i,20.6µM*,3.8%,40.0%,3.2%
CN1C(=O)c2ccccc2Sc2ccc(NC(=O)COc3ccc(Cl)cc3)cc21,nt,?,8.2µM*,nt,nt,nt
Cc1cc(-c2nc3cccnc3s2)ccc1NS(=O)(=O)c1cccs1,-4.9%,i,i,5.8µM*,-5.5%,?
Cc1oc(-c2ccccc2Cl)nc1CSCC(=O)NC1CC1,-3.3%,i,13µM*,?,-3.8%,-0.8%
O=C(Nc1nc2n(n1)C(c1ccccc1)C=C(c1ccc(Cl)cc1)N2)c1ccco1 (stereo not drawn),nt,i,i,nt,nt,nt
Cc1ccc(C)c(OCc2cc(C(=O)N3CCc4sccc4C3)no2)c1,?,i,?,17.0%,2µM*,-3.8%
